# Results published in PubChem BioAssay AID588342 (National Center for Advancing Translational Sciences (NCATS), 2011).
# Out of some 360,000 compounds screened, about 25,000 (6.9%) were called active. Not shown: some 9% with an inconclusive outcome. Calls come from the whole dose curve; as a rule, active = well fitted inhibition curve with a large enough effect; inconclusive = small, poorly fitted or top-dose-only effect; inactive = flat fitted curve, though single readings scatter. The entries come from a sample that favours actives as a whole. Entries that show only a call come without a potency.
# Target: Luciferin 4-monooxygenase (Photinus pyralis) (UniProt P08659)
# Experiment: qHTS profiling assay for firefly luciferase inhibitor/activator using purifed enzyme and Km concentrations of substrates (counterscreen for miR-21 project); note: nearly all actives have a fitted effect of over 55% in size
# Settings: purified FLuc, luminescence inhibition; series mostly up to 57.5 µM
# From the text: MLPCN Grant: 1 R21 NS059478-01 (miR-21 grant) Assay Provider: NCGC NCGC Assay Overview: Firefly (Photinus pyralis) luciferase is one of the most commonly used transcriptional reporters for a number of reasons. It is considered one of the more dynamically responsive reporters -that is, responsive to changes in reporter transcription - as it requires no post-translational modifications and is enzymatically active directly after protein synthesis (Wood, 1998). Additionally, the half-life of the luciferase protein is short relative to other reporter-gene products (Wood, 1995). Whereas reporters with long half-lives potentially allow for increased signal due to accumulation of reporter-gene product, once accumulated in the cell, dynamic changes in reporter-gene expression may be difficult to detect(Fan and Wood, 2007; Almond et al., 2004). It has been shown that wild-type P. pyralis luciferase has a half-life of approximately […] hours in mammalian cells (Thompson et al., 1991). Firefly luciferase reporter-gene assays are also generally considered one of the most sensitive assay types (Wood, 1995; Wood, 1998). Although light produced in a bioluminescence reaction is of lower intensity than that produced during fluorescence emission, this is offset by little to no background light inherent to luminescent assays. Thus the luciferase reporter can be expressed at much lower levels than fluorescent proteins while still providing robust signal. # However, it was initially observed, in 1991, by Thompson et al., that compounds that resemble the substrates of firefly luciferase (FLuc) can act as competitive inhibitors of the enzyme, and that these compounds, upon interaction with luciferase in the cell, can actually stabilize the protein and increase its half-life. Accumulated intracellular FLuc protein can be measured as an increase in luminescence signal, upon addition of detection reagents (which contain high concentrations of FLuc substrates) commonly used in high-throughput screening. In cell-based reporter gene assays that use FLuc as the reporter gene to quantitate the potential influence of a given compound against the target biology, this apparent increase in luminescence can mistakenly be interpreted as identification of a compound that is active against the target of interest. This is the case for the miR-21 FLuc reporter gene assay used to identify inhibitors of the miR-21 pathway (PubChem AID 2289) - compounds of interest will inhibit miR-21 biogenesis/expression or activity, and are identified by causing an increase in luminescence, due to increased FLuc translation. However, FLuc inhibitory compounds that stabilize the FLuc protein will give an identical read-out, making it difficult to distinguish compounds that are active against the target from those active against FLuc. Previous profiling work to determine the prevalence of compounds that affect FLuc enzymatic activity (PubChem AID 411) identified that ~3% of the MLSMR library (then at ~72K) inhibited FLuc. […] Since the MLSMR had grown to ~350K compounds, and since it was expected that a significant percentage of compounds found active in the miR-21 FLuc assay would be FLuc inhibitors, the library was screened for activity against FLuc using a biochemical assay of purified FLuc and KM concentrations of FLuc substrates (D-luciferin and ATP).
# NCGC Assay Protocol Summary: Reagents: 50mM Tris acetate, pH 7.5; 10mM Mg acetate; 10uM D-luciferin (Sigma #L9504); 10uM ATP; 0.01% Tween-20; 0.05% BSA; 10nM P. pyralis luciferase (Sigma #L9506) Control compounds used were two known firefly luciferase inhibitors (compounds (2) and (5) in Auld et al., 2010), and DMSO. […]
# Luciferin 4-monooxygenase (Photinus pyralis), sequence (P08659 whole entry, looked up): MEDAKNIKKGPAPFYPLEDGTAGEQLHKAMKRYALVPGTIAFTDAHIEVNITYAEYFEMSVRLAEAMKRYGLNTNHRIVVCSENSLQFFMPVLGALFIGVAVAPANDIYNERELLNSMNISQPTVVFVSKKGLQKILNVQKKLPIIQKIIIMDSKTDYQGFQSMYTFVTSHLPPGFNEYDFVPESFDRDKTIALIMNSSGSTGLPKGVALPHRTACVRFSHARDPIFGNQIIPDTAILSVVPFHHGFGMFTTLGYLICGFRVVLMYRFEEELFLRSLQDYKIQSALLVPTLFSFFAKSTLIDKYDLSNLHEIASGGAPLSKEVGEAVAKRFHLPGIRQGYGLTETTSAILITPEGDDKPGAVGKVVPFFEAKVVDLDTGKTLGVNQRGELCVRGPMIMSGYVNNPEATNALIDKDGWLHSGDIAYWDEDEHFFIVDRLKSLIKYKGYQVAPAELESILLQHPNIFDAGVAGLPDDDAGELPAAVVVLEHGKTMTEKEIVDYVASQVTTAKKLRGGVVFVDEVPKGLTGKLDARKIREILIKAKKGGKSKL
SMILES,Potency,"activity change, negative = inhibition"
Cc1csc(NC(=O)Nc2ccccc2[N+](=O)[O-])n1,4.78 µM (active),
C/C(=N\NC(=O)CC(C)C)c1c(C(F)(F)F)[nH]n(-c2nc3ccccc3s2)c1=O,5.36 µM (active),
Cc1cccc(NC(=O)Cn2c(=O)n(CCC(C)C)c(=O)c3cccnc32)c1,inactive,
CCc1ccccc1NC(=O)c1cnn(-c2ccc(F)cc2)c1C1CCNCC1,inactive,
CCOC(=O)c1c(C)[nH]c(C)c1S(=O)(=O)NCC(=O)NCc1cccc(C)c1,inactive,
COc1ccc(OC)c2sc(N3CCN(C(=O)C4COc5ccccc5O4)CC3)nc12 (stereo unspecified),inactive,
Cc1nn(C)cc1/C=C1\CCC/C(=C\c2cn(C)nc2C)C1=O,26.9 µM (active),
COc1ccc2oc(=O)c(C(=O)N3CCN(c4ccccc4F)CC3)cc2c1,inactive,
COc1ccc(C(=O)NCc2cn3ccccc3n2)cc1,inactive,
O=C(NC(=S)Nc1ccc(Cl)cc1Cl)C1CC1,21.3 µM (active),
Cc1ccc(C(=O)NCCNC(=O)c2cnccn2)cc1,inactive,
COc1ccc(/C=C2/SC(=O)N(CCCCCC(=O)Nc3ccccc3C(=O)O)C2=S)cc1,16.9 µM (active),
CCOc1ccc(NC(=O)CN(C)C(=O)c2cccc(S(=O)(=O)N3CCCC3)c2)cc1OCC,inactive,
Cc1cccc(NC(=O)c2ccc([N+](=O)[O-])o2)c1,inactive,
CCOC(=O)c1c(C)oc2nc(C)nc(N(CC(C)C)CC(C)C)c12,inactive,
CC(O)c1cccc(NC(=O)Cc2cccc3ccccc23)c1 (stereo unspecified),inactive,
CC(=O)c1ccc(NC(=O)CSC(=S)N2CCCC2)cc1,inactive,
COCCNC(=O)c1ccc2c(c1)N=C(C)c1cc(C)ccc1S2,inactive,
CCOc1ccc(NC(=O)CSc2c3c(nc4ccccc24)CCCC3)cc1,inactive,
CC(=O)c1c(C)[nH]c(C(=O)COc2ccc3c(C)cc(=O)oc3c2)c1C,inactive,
Cc1ccc(C(=O)N/C(=C/C=C/c2ccccc2)C(=O)NCc2ccco2)cc1,inactive,
COc1ccc2c(c1OC)C(=O)OC2Nc1nc(-c2ccccc2)cs1 (stereo unspecified),inactive,
O=C(Nc1cccc(NC(=O)c2ccco2)c1)c1cnccn1,inactive,
O=C(Cn1ncc(N2CCCC2)c(Br)c1=O)c1ccc(Cl)cc1,19 µM (active),
COc1ccc(CCNc2nc(-c3ccc(Cl)cc3)cc(C(F)(F)F)n2)cc1OC,inactive,
CCOc1ccc(C2NC(=S)NC3=C2CCc2ccccc23)cc1 (stereo unspecified),21.3 µM (active),

SMILES,Potency,"activity change, negative = inhibition"
O=C1C2N=NN(CC(=O)N3N=C(c4cccc5ccccc45)CC3c3ccccc3)C2C(=O)N1c1ccccc1 (stereo unspecified),inactive,
Cc1cc(NC(=O)C2CCC(CNS(=O)(=O)c3ccc(Br)s3)CC2)ccc1Br (stereo unspecified),inactive,
COc1ccc(NC(=O)c2ccco2)cc1NC(=O)c1ccc(C#N)cc1F,inactive,
Cc1csc2nc(COC(=O)c3ccc(NC(=O)COc4ccccc4F)cc3)cc(=O)n12,inactive,
Cc1nn(-c2ccccc2)c(-n2cccc2)c1C(=O)O,inactive,
CCOC(=O)c1cccc(NC(=O)c2cc(CN3CCCC3)on2)c1,inactive,
CCCN1CCN(CCCNC(=O)Cn2nc(CC)n3c(cc4occc43)c2=O)CC1,inactive,
O=C(NCc1cccc(Cl)c1)C1=CC=CN2CCS(=O)(=O)N=C12,inactive,
COc1ccc(-c2nc3ccc(C(=O)NCc4ccc(C)cc4)cc3nc2-c2ccc(OC)cc2)cc1,inactive,
Cc1ccc2c(=O)c(C(=O)c3ccc(Cl)cc3)cn(CC(=O)NC3CCCCC3)c2n1,inactive,
CSCCC(NC(=O)COc1ccccc1)C(=O)N(C)CC(=O)Nc1ccc(C)cc1 (stereo unspecified),inactive,
O=C(CNS(=O)(=O)c1ccc2ccccc2c1)Nc1ccc(F)c(F)c1F,inactive,
CN(C(=O)COC(=O)CCCc1c[nH]c2ccccc12)c1c(N)n(Cc2ccccc2)c(=O)[nH]c1=O,inactive,
COc1ccc(-n2cnc3cc(NCc4ccco4)ccc32)cc1,7.57 µM (active),
CS(=O)(=O)c1ccc2nc(NC(=O)C3C4C=CC(C4)C3C(=O)O)sc2c1 (stereo unspecified),inactive,
CN1C(=O)/C(=C\c2ccc(-c3ccccc3)o2)SC1=S,2.39 µM (active),
COc1ccc(-c2nn(-c3ccccc3)cc2/C=C\C(=O)N2CCOCC2)cc1[N+](=O)[O-],inactive,
CCOc1cc(/C=C(\C#N)C(=O)Nc2ccccc2C)ccc1OCc1cc(=O)n2nc(CC)sc2n1,inactive,
Cc1ccc(C)c(-n2cc(CN3CCN(C(=O)c4ncn[nH]4)CC3)c(-c3ccccc3)n2)c1,inactive,
O=C(c1[nH]ncc1-c1ccc(Cl)cc1)C1CO1 (stereo unspecified),inactive,
Cc1ccc(S(=O)(=O)CCC(=O)OCC(=O)NCCc2ccc(S(N)(=O)=O)cc2)cc1,inactive,
COC(=O)c1ccc(NC(=O)c2cc(Cl)ccc2OC)cc1,inactive,
COc1ccc(N=C(C)c2sc3ccccc3c2O)cc1,0.601 µM (active),
C/C(=N\NC(=O)CNC(=O)C(c1ccccc1)c1ccccc1)c1ccc(C)cc1,inactive,
CC1CCC(C(C)C)C(=O)/C1=C\c1ccc(NC(=O)CCC(=O)O)cc1 (stereo unspecified),16.9 µM (active),
CCOC(=O)C1CN(S(=O)(=O)c2ccc(F)cc2)C1,inactive,

SMILES,Potency,"activity change, negative = inhibition"
O=S(=O)(Nc1ccc2nc(N3CCOCC3)sc2c1)c1ccccc1,21.3 µM (active),
N#CC(C#N)=CN=c1ccn(Cc2ccc(Cl)cc2Cl)cc1,inactive,
CN(CC(=O)Nc1cccc(F)c1)CC(=O)Nc1cccc([N+](=O)[O-])c1,inactive,
O=c1cccc(-c2ccc(Br)cc2)o1,,3.87% [at 2.3 µM] (inactive)
Oc1ccc(-c2nncn2-c2ccccc2)cc1,inactive,
CC(=O)Oc1ccc(C)cc1N1C(=O)c2ccc(C(=O)O)cc2C1=O,inactive,
CC1Cc2cc(S(=O)(=O)CCC(=O)NCc3ccc(Cl)cc3)ccc2N1C(=O)C1CC1 (stereo unspecified),inactive,
COc1ccccc1C(=O)Nc1c(C(=O)N(C)Cc2ccccc2)sc2nc(C)c(Cl)c(C)c12,inactive,
Cc1ccn(CCC(=O)N2c3ccccc3CC2C)n1 (stereo unspecified),inactive,
Cc1ccn2cc(-c3nonc3C)cc2c1,26.9 µM (active),
COc1ccc(-c2c(C)c3ccc(O)c(CN4CCN(C)CC4)c3oc2=O)cc1OC,inactive,
COc1ccc(/C=C/C(=O)N2CCCC2)cc1OC,inactive,
CCS(=O)(=O)c1ncc(N(Cc2ccc(F)cc2)Cc2ccco2)c(C(=O)Nc2cc(C)ccc2C)n1,inactive,
COc1cccc(C(=O)Nc2ccc(-c3cc(C(F)(F)F)nn3-c3ccccc3)cc2)c1,inactive,
Cc1cc(C)c([N+](=O)[O-])cc1-c1ccc(/C=N/NC(=O)c2nonc2N)o1,inactive,
Cc1ccc(-c2cn3cc(C)ccc3n2)cc1,0.107 µM (active),
COc1ccc(S(=O)(=O)N(C)CC(=O)Nc2ccc3c(c2)OCCO3)cc1OC,inactive,
NS(=O)(=O)c1ccc(CCNC(=O)COC(=O)COc2cccc(C(F)(F)F)c2)cc1,inactive,
COc1cccc(/C=N/Nc2ncc(C(F)(F)F)cc2Cl)c1O,inactive,
CCOC(=O)N1CCc2c(sc3c2c(=O)n(-c2ccc(CC)cc2)c(=O)n3C)C1,inactive,
COc1ccc(-c2cc(C(=O)Nc3sc4c(c3C(N)=O)CCCC4)no2)cc1,inactive,
CC(C)CNC(=O)CC(c1ccccc1)c1c(O)ccc2ccccc12 (stereo unspecified),inactive,
CCOC(=O)c1ccc(NC(=O)CNC(=O)c2ccco2)cc1,inactive,
COCCN(C(=O)CSCc1ccc(C)cc1)c1c(N)n(CC(C)C)c(=O)[nH]c1=O,inactive,
Cc1c(C)c2ccc(OCC(=O)N3CCC(C(=O)O)CC3)c(C)c2oc1=O,23.9 µM (active),
Cc1cc(C)c2oc(C(=O)Nc3c(C(=O)Nc4ccccc4)oc4ccccc34)cc(=O)c2c1,inactive,

SMILES,Potency,"activity change, negative = inhibition"
CC(=O)c1ccc(NC(=O)CSc2c(C(C)C)cnc3c2c(=O)n(C)c(=O)n3C)cc1,inactive,
CCOc1ccc(C(O)Cc2nc3ccccc3n2C)cc1 (stereo unspecified),inactive,
Cc1ccc(Cl)cc1NC(=O)CCS(=O)(=O)c1ccc(Br)s1,inactive,
CC1CCN(C2=NC(=O)/C(=C/c3ccc(O)cc3)S2)CC1,10.7 µM (active),
C[N+]1(CCNC(=O)/C=N/O)CCCCC1,inactive,
CCOc1ccc(NC(=O)CN(C)C(=O)Cc2sc(C)nc2-c2ccc(F)cc2)cc1OCC,inactive,
CC(NC(=O)c1ccco1)C(=O)Nc1nc(-c2ccccn2)cs1 (stereo unspecified),inactive,
Fc1ccc(/C=N/Nc2nc(-c3cccnc3)nc3ccccc23)cc1,2.13 µM (active),
O=C1NC(c2ccc(-c3ccccc3[N+](=O)[O-])o2)C(C(=O)c2ccc(Cl)cc2)C(O)(C(F)(F)F)N1 (stereo unspecified),inactive,
O=C(CN1C(=O)COc2ccc(Cl)cc21)Nc1ccc(N2CCOCC2)cc1,inactive,
Cc1nn(Cc2ccc(F)cc2)c(C)c1NC(=O)c1cc(CC(C)C)on1,inactive,
CC(=O)c1sc(N/N=C\c2ccc(C)cc2)nc1C,2.39 µM (active),
CCC(Sc1nncn1C)C(=O)Nc1nnc(-c2ccc(Cl)cc2)s1 (stereo unspecified),15.1 µM (active),
O=C(NCc1ccccc1Cl)C1=Cc2cc(Br)ccc2OC1,inactive,
COc1ccc(S(=O)(=O)c2cn(C)c3cc(N4CCCCC4)c(F)cc3c2=O)cc1,inactive,
COc1ccc(C(=O)NCC(c2ccc(N(C)C)cc2)N2CCc3ccccc32)c(OC)c1 (stereo unspecified),inactive,
O=C(/C=C/c1ccccc1Cl)Nc1ccc(S(=O)(=O)Nc2ncccn2)cc1,13.5 µM (active),
COc1cccc(NC(=O)CS(=O)(=O)c2cn(CC(=O)N3CCOCC3)c3ccccc23)c1,inactive,
Nc1ccc(-c2nnc(-c3ccccc3)o2)cc1,19 µM (active),
Cc1c(CC(=O)NCCCCCC(=O)O)c(=O)oc2cc3occ(-c4ccccc4)c3cc12,19 µM (active),
O=C1C=C(c2cccc(Cl)c2)C[C@@H](c2ccc(F)cc2)C1,inactive,
CCOC(=O)c1cc(C)sc1NC(=O)C1CCC1,inactive,
CCN1CCN(c2nc(Nc3cccc(F)c3)nc(N)c2[N+](=O)[O-])CC1,inactive,
